# The list is not random: actives were taken first. Their share in the collection is about 11%.
# USP28 inh – inhibitors of human USP28 deubiquitinase; inhibition, % at 25 µM; Q96RU2; hit rate 3% among 47,000; purified USP28, Ub-rhodamine cleavage fluorescence, 30 min; AID 1645857
# USP17 inh – human USP17-like deubiquitinase inhibition; hit rate 6.5% among 47,000; inhibition, % at 50 µM; AID 1645855; A8MUK1; purified USP17, Ub-rhodamine cleavage fluorescence, 3 h
# Target sequence (A8MUK1 whole entry, looked up): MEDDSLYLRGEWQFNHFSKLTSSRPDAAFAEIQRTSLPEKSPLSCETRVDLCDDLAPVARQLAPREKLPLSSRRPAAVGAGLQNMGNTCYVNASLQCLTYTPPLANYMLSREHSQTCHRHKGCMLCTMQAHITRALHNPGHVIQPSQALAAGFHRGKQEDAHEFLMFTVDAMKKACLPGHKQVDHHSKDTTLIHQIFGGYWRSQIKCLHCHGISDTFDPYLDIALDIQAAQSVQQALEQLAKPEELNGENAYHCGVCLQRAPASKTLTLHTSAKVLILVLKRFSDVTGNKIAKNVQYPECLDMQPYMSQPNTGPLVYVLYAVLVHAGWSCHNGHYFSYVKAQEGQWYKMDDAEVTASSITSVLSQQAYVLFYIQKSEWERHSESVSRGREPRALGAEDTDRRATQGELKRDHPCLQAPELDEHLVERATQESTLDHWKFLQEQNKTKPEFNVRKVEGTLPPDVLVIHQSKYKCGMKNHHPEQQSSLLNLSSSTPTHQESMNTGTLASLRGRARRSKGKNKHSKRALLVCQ
# OTUD3 block – inhibitors of human OTUD3 deubiquitinase | purified OTUD3, Ub-rhodamine fluorescence, 2 h | Q5T2D3 | inhibition, % at 25 µM | hit rate 0.7% among 47,000 | AID 1645858
# USP30 inh – inhibitors of human USP30 deubiquitinase; purified USP30, Ub-rhodamine cleavage fluorescence; inhibition, % at 25 µM; Q70CQ3; AID 1645860; hit rate 5.3% among 47,000
# The depositor's hits bear a star; i = inactive; x = no result shown. Cut-off read from the data, not from the text of the source: active = inhibition above about 30%; inactive = the rest.
SMILES,USP28 inh,USP17 inh,OTUD3 block,USP30 inh
COc1ccc(C(C(=O)NC2CCCCC2)N(Cc2ccc3c(c2)OCO3)C(=O)CCCC(=O)Nc2ccccn2)cc1 (stereo not drawn),-8,0,-9,-14
CC(C)N1CCN(c2nnc(-c3nc(C4CC4)no3)c3ccccc23)CC1,1,-12,-10,-9
Cc1ccccc1-c1nc2c3c(C)c(C)n(-c4cccnc4)c3ncn2n1,9,3,6,10
O=C1C(NS(=O)(=O)Cc2cc(F)cc(F)c2)CCN1c1ccccc1 (stereo not drawn),18,47*,1,-13
Cc1noc(-c2ccc(-c3noc(-c4ccccc4Cl)n3)cc2)n1,0,7,7,18
O=C(C1CCCN(S(=O)(=O)N2CCCCC2)C1)N1CCN(c2ccccc2)CC1 (stereo not drawn),-13,-14,-9,-15
CCOc1ccc(/C=C/C(=O)Nc2nnc(C)s2)cc1,-8,31*,-11,-65
O=C(Nc1ccccc1F)c1sccc1Oc1ccc([N+](=O)[O-])cc1F,17,45*,17,40*
Cc1ccc(C(=O)N2CCN(c3nnc4ccccn34)CC2)cc1F,-14,-28,-1,-17
NCCNC(=O)N1CCC2(CC1)OC(=O)N(Cc1ccccc1)c1ccccc12,34*,-8,5,5
Cc1ccc(-c2nc(Cn3cnc4sc(C)c(C)c4c3=O)cs2)cc1,-61,x,-24,-202
O=C(C1CCC1)N1CCC(c2nc3c(nnn3Cc3ccccc3Cl)c(=O)[nH]2)CC1,18,25,10,32*
O=C(c1ccc2occc2c1)N1CCC(S(=O)(=O)c2ccc(-c3ccco3)cc2)CC1,20,53*,14,13
COc1ccc(OC)c(CNCCCN2CCOCC2)c1,-5,-26,-5,4
O=C(Cc1ccc(-n2c(=O)[nH]c3ccsc3c2=O)cc1)N1CCC(Cc2ccccc2)CC1,37*,47*,18,29
O=C(CCc1nnc2ccc(N3CCCCC3)nn12)N1CCC(Cc2ccccc2)CC1,0,0,-13,0
Cn1c(=O)c2c(ncn2CC(=O)OCC(=O)Nc2ccc3c(c2)CCC3)n(C)c1=O,10,-14,-8,-13
CN(CCCNC(=O)c1cccc2c1SCCC2=O)c1ccccc1,8,54*,-3,0
COc1ccc(CCNS(=O)(=O)c2ccc(F)c(C(=O)Nc3ccc(Cl)cc3C(F)(F)F)c2)cc1OC,7,71*,23,61*
O=C(Cn1c(COc2ccccc2)nc2ccccc21)Nc1ccc(N2CCOCC2)cc1,8,8,6,22
Cc1cccc(NC(=O)CCCc2nnc3c(=O)n(-c4cccc(F)c4)ccn23)c1,-9,-37,-4,-7
CC(C)n1c(=O)c2nscc2n(CC(=O)Nc2ccccc2)c1=O,-6,-8,-1,2
O=C(CC1C(=O)Nc2nc(-c3ccccc3)nn21)Nc1cccc2ccccc12 (stereo not drawn),0,84*,-5,-4
CCC(=O)N1C2=C(CCCC2)C(=O)NC12CCCCC2,15,3,1,2
COC(=O)c1cc(NC(=O)Nc2ccccc2C(F)(F)F)ccc1N1CCOCC1,4,0,-16,-7
SMILES,USP28 inh,USP17 inh,OTUD3 block,USP30 inh
O=C(/C=C/c1ccc2c(c1)OCO2)c1ccc(-n2cncn2)cc1,x,45*,-4,x
C=C(NC(=O)C(=C)NC(=O)c1csc(-c2ccc3c(n2)-c2csc(n2)-c2csc(n2)C(C(C)C2CO2)NC(=O)C(Cc2ccc(O)cc2)NC(=O)c2csc(n2)C(C(O)c2ccccc2)NC(=O)c2nc(sc2C)C(CC(N)=O)NC(=O)c2csc-3n2)n1)C(=O)O (stereo not drawn),22,68*,1,24
COc1ccc(-c2coc3cc(O[C@@H]4O[C@H](CO)[C@@H](O)[C@H](O)[C@H]4O)ccc3c2=O)cc1,10,22,3,24
O=C(Cn1cccc1-c1nc(-c2ccccc2)cs1)N1CCOCC1,18,74*,-4,26
COc1ccc(CCNC(=O)C(=O)c2cn(CC(=O)N3CCCCC3)c3ccccc23)cc1OC,3,13,0,16
CCCCCCC(C)/C=C(C)/C=C/C(=O)N[C@H]1CC2(O[C@H]1O)[C@@H]1O[C@@H]1C(=O)[C@@H]1O[C@@H]12 (stereo partly drawn),5,30*,-9,42*
CSc1ccccc1NC(=O)COC(=O)C(Cc1c[nH]c2ccccc12)NC(=O)c1ccccc1Cl (stereo not drawn),20,25,16,30*
C/C=C1/C2=CCCN3C(=O)O[C@H]([C@H]1O)[C@H]23,69*,72*,1,14
O=C(c1cccc(F)c1)N1CCCC2(COCCN(CC3CC3)C2)C1 (stereo not drawn),5,8,13,23
COc1cccc(-c2nn(Cc3ccccc3)cc2C(=O)N2CCN(CCOc3ccccc3)CC2)c1,-20,0,-12,-18
COc1ccc(Br)cc1CNC(=O)C1CCCN(c2nnc(N3CCCC3=O)s2)C1 (stereo not drawn),-6,40*,-4,-29
CC(NC(=O)c1ccccc1)c1nc2ccccc2[nH]1 (stereo not drawn),x,-7,-4,x
O=C1CCCC[C@]2(CN(C(=O)c3ccc(-n4cccn4)nc3)C[C@H]2c2ccc(F)cc2)N1,10,-9,14,33*
O=C(Cn1c(=O)n(CC2CCC(C(=O)NC3CCCC3)CC2)c(=O)c2ccccc21)NCCC1=CCCCC1 (stereo not drawn),2,50*,22,40*
COc1cnc(CSc2ncccn2)cc1OCC(=O)Nc1cccc(F)c1,4,-7,2,32*
O=C1C/C(=C\c2ccc3c(c2)OCO3)Cc2ccccc21,30*,23,12,9
COc1ccc2[nH]c3c(c2c1)CCN1C(=O)N(c2ccccc2C(=O)NCc2ccc4c(c2)OCO4)C(=O)[C@]31C,8,29,2,2
O=C(CCC(=O)N(c1ccccc1)c1ccccc1)Nc1cccc(C(F)(F)F)c1,15,18,26,34*
Clc1cccc(-n2cc(-c3noc(-c4cccnc4)n3)nn2)c1,-23,19,-4,-36
Cc1ccc(NC(=O)Cn2cc(S(=O)(=O)N3CCCC3)ccc2=O)cc1,10,52*,1,-11
Cc1cccc2nc(C(F)(F)F)cc(=O)n12,-8,-4,-11,3
COc1cc(O)c2c(c1)COC(=O)c1c(O)cc(C)cc1O2,13,5,17,9
O=C(Cn1c(=O)c2c(ncn2C2CCCC2)n(Cc2ccccc2)c1=O)NCC1CCCO1 (stereo not drawn),-12,-4,-4,-28
Cc1cccc(C(=O)N2CCN(c3nc(-c4ccc(Cl)cc4)no3)CC2)c1,18,13,10,40*
O=C1NC2(CCN(C(=O)Cc3ccccc3)CC2)Nc2c(Cl)cccc21,-10,-11,-3,-33
CNC(=O)c1cc2nc(N(C)C)n(-c3ccccc3)c2s1,19,54*,-1,-6
CCOC(=O)C1CCN(C(=O)CN(c2ccccc2Cl)S(=O)(=O)c2ccc(C)cc2)CC1,8,5,7,24
O=C(NCC1CCCO1)c1cn2ccccc2n1 (stereo not drawn),-18,-9,-6,-46
O=c1ncn(Cc2ccc3c(c2)OCO3)cc1-c1ncc(C(F)(F)F)cc1Cl,3,51*,2,46*
Cc1c(Cl)cccc1NC(=O)CSc1nc2cn(C)nc2c(=O)n1CC1CC1,13,20,2,27
